Test results as given in PubChem BioAssay (NCATS).
Inconclusive results are not listed. A call without a number means that no potency is given here. Calls of active or inactive are those of the source. Unless noted, calls come from the whole dose curve; as a rule, active = well fitted curve in the direction sought with a large enough effect; inconclusive = small, poorly fitted or top-dose-only effect, or another doubt; inactive = no such curve, though single readings can be large; an effect the other way counts as inactive or inconclusive.

How the values were obtained:
[1] = molecular target: DNA repair nuclease/redox regulator APEX1 (Homo sapiens) (UniProt P27695); assay: qHTS Validation Assay for Inhibitors of the Human Apurinic/apyrimidinic Endonuclease 1 (APE1) (AID 1705;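 note: TAMRA fluorescence gain over two minutes as APE1 cuts a quenched THF abasic duplex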)
Sequence of DNA repair nuclease/redox regulator APEX1 (Homo sapiens) (P27695 whole entry, looked up): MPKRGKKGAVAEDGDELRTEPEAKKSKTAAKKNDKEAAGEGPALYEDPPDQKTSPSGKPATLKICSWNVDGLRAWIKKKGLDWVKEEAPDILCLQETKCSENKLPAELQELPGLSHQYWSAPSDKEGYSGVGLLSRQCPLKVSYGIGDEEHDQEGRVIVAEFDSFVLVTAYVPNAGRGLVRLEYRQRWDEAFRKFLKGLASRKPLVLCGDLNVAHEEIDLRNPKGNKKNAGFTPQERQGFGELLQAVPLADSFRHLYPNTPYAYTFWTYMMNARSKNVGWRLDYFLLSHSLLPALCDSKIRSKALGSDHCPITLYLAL
Procedure, shortened: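 Fluorogenic double-stranded THF abasic-site substrate (5'-TAMRA/3'-BHQ-2), 50 nM final. Enzyme preincubated with compound 15 min at room temperature, then substrate added. Kinetic fluorescence (ex 525/em 598 nm) read three times at 60 s intervals; activity taken as third-minus-first read difference.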

[2] = Counterscreen for APE1 Inhibitors: Fluorescent Dye Displacement Validation Assay (AID 1707)
Procedure, shortened: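 Thiazole Orange displacement from dsDNA: 250 nM ThO with 50 nM TAMRA-labelled abasic-site (tetrahydrofuran) duplex in 50 mM Tris-HCl pH7.5, 50mM NaCl, 2 mM MgCl2, 0.01% Tween-20. Loss of endpoint fluorescence (ex 480 nm, em 540 nm) flags DNA binders.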

[3] = molecular target: Endonuclease 4 (Escherichia coli (strain K12)) (UniProt P0A6C1); assay: Counterscreen for APE1 Inhibitors: qHTS Validation Assay for Inhibitors of Endonuclease IV (AID 1708)
Procedure, shortened: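 Cleavage of a quenched abasic-site DNA duplex (50 nM, 5'-TAMRA, 3'-BHQ-2) by 2 nM enzyme is followed as fluorescence increase. Compounds are preincubated with enzyme 15 min at room temperature before substrate addition.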

[4] = molecular target: Alpha-galactosidase A (Homo sapiens) (UniProt P06280); assay: Counterscreen for Glucocerebrosidase Inhibitors: qHTS Assay for Human alpha-Galactosidase at pH 4.5 (AID 992)
Sequence of Alpha-galactosidase A (Homo sapiens) (P06280 whole entry, looked up): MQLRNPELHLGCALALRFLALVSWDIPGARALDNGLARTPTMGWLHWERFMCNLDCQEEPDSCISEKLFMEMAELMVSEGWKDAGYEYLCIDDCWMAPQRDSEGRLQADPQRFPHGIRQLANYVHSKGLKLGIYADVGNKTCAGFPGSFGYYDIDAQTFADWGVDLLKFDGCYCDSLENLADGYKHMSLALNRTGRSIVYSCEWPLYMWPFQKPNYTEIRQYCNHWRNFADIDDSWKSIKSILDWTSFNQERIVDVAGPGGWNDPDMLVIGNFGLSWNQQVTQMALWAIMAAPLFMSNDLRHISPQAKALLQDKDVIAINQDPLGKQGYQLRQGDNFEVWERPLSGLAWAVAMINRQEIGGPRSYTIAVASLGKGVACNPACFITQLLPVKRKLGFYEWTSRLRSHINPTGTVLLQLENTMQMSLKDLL
Procedure, shortened: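 Enzyme at 2 nM final was combined with compound (0.7 nM to 77 uM) and 80 uM 4-methylumbelliferyl alpha-D-galactopyranoside in 50 mM citric acid, 0.005% Tween-20, pH 4.5. After 20 min at room temperature, fluorescence was read (Ex 365/Em 440 nm); AC50 came from Hill fits.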

[5] = molecular target: alpha-glucosidase (Oryza sativa, rice) (UniProt Q653V4); assay: Counterscreen for Glucocerebrosidase Inhibitors: qHTS Assay for Rice alpha-Glucosidase at pH 5.0 (AID 997)
Procedure, shortened: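 Rice alpha-glucosidase (4 nM final) with 400 uM 4-methylumbelliferyl-alpha-D-glucopyranoside in citrate buffer pH 5.0, 20 min at room temperature, stopped at pH 10; fluorescence 365/440 nm, compounds 0.7 nM–77 uM, AC50 from Hill fits.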

[6] = qHTS for differential inhibitors of proliferation of Plasmodium falciparum line GB4 (AID 1816); conditions: Potency: Plasmodium falciparum GB4 proliferation inhibition;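 note: parasite growth measured after 72 h incubation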; note: potency is the fitted concentration of half-maximal effect
[7] = Cell Viability - LYMP2-008 (AID 980); note: nearly all actives have a fitted effect of over 60% in size
Procedure, shortened: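 Acute cytotoxicity is scored as concentration-dependent loss of cellular ATP in a human lymphoblastoid line after 24 hr treatment at 37 C. ATP is quantified by luciferase luminescence.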

[8] = Cell Viability - LYMP2-010 (AID 981);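 note: cells exposed to compound for 24 hours at 37 °C; nearly all actives have a fitted effect of over 55% in size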
Procedure, shortened: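 Acute toxicity is scored as a concentration-dependent loss of cellular ATP in human lymphoblastoid cells after 24 hr compound exposure in complete medium. Tetraoctylammonium bromide is the positive control.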

[9] = Cell Viability - LYMP2-012 (AID 982);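 note: cellular ATP by luciferase luminescence where a drop means cytotoxicity; cells exposed to compound for one day before reading; nearly all actives have a fitted effect of over 55% in size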
[10] = Cell Viability - LYMP2-014 (AID 983); note: nearly all actives have a fitted effect of over 50% in size
Procedure, shortened: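 Decrease in intracellular ATP after 24 hr treatment at 37 C, measured by luciferase luminescence, indicated cytotoxicity. Concentration-response data were fitted with the standard Hill equation to give AC50.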

[11] = Cell Viability - LYMP2-016 (AID 984);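 note: cells exposed to compound for 24 hours at 37 °C; nearly all actives have a fitted effect of over 55% in size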
Procedure, shortened: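 Human lymphoblastoid LYMP2-016 cells, 2500 per well, treated with compounds for 24 h at 37 C. Viability read as intracellular ATP by CellTiter-Glo luminescence after 30 min at room temperature; AC50 from Hill fits of concentration-response.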

[12] = Cell Viability - LYMP2-020 (AID 986); note: nearly all actives have a fitted effect of over 55% in size
Procedure, shortened: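 Acute cytotoxicity in a human lymphoblastoid line is scored as a concentration-dependent fall in cellular ATP after 24 hr at 37 C in complete medium. The positive control is tetraoctylammonium bromide, and potency is given as Hill-fit AC50.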

[13] = Cell Viability - LYMP2-022 (AID 987); note: nearly all actives have a fitted effect of over 55% in size
Procedure, shortened: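 Acute toxicity in a human lymphoblastoid line is scored as decreased intracellular ATP after 24 hr compound treatment at 37 C. ATP is measured by CellTiter-Glo luminescence; curves are fitted with the Hill equation to give AC50.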

[14] = Cell Viability - LYMP2-024 (AID 988);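 note: cells exposed to compound for 24 hr at 37 °C; nearly all actives have a fitted effect of over 60% in size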
Procedure, shortened: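 Acute toxicity is measured as concentration-dependent loss of intracellular ATP in a human lymphoblastoid line treated 24 hours at 37 C. Luciferase luminescence quantifies ATP; AC50 values come from standard Hill-equation modelling.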

[15] = Cell Viability - LYMP2-026 (AID 989); note: nearly all actives have a fitted effect of over 50% in size
Procedure, shortened: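 Concentration-dependent loss of intracellular ATP in human lymphoblastoid cells after 24 hr at 37 C, quantified by luciferase luminescence. AC50 derived from standard Hill equation.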

[16] = Cell Viability - LYMP1-002 - Assay at 24 hr (AID 993)
Procedure, shortened: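 qHTS, LYMP1-002 lymphoblastoid, 24 h cpd, 37 C, CellTiter-Glo ATP luminescence; AC50 via Hill eq.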

[17] = Cell Viability - LYMP1-002 - Assay at 40 hr (AID 994); note: nearly all actives have a fitted effect of over 60% in size
Procedure, shortened: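 Viability in the human lymphoblastoid line was measured as intracellular ATP via CellTiter-Glo after 40 hr compound exposure. Tetraoctylammonium bromide served as positive control.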

[18] = qHTS Assay for Lipid Storage Modulators (AID 1519; calls by dose curve); conditions: Drosophila S3 cells, BODIPY lipid droplet/cell ratio, laser cytometry, cells loaded with oleic acid; for activity change, negative = inhibition: at 57.5 µM (top of the series)
Procedure, shortened: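 Cells seeded at 5,000 per well were treated with compounds over a concentration series and loaded with oleic acid (400 uM, as added). Lipid droplet fluorescence (488 nm excitation, 500-530 nm channel) was read by laser-scanning cytometry and normalized to 20 uM Triacsin C.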

[19] = qHTS for differential inhibitors of proliferation of Plasmodium falciparum line 7G8 (AID 1815);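 note: parasite growth measured after three days of incubation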; note: potency is the fitted concentration of half-maximal effect
[20] = measured here: cell count channel max response
[21] = measured here: lipid channel max response

In the case of `CNC(=O)Oc1ccc2c(c1)[C@]1(C)CCN(C)[C@@H]1N2C`, the Potency [1] is reported as “inactive”, the Potency [2] is reported as “inactive” and the Potency [3] is reported as “inactive”.
In the case of `CC(C)C(=O)c1c(C(C)C)nn2ccccc12`, the outcome [4] is reported as “inactive”, the outcome [5] is reported as “inactive” and the Potency [1] is reported as “inactive”. For the same molecule, the Potency [2] was “inactive”, the Potency [3] was “inactive” and the Potency [6] was “inactive”.
For `O=C1c2c(O)cccc2Cc2cccc(O)c21`, the Potency [7] was “inactive”, the Potency [8] was “inactive” and the outcome [9] was “inactive”. The outcome [10] was “inactive”, the Potency [11] was “inactive” and the Potency [12] was “inactive”. For the same molecule, the Potency [13] was “inactive”, the outcome [14] was “inactive” and the Potency [15] was “inactive”. The Potency [16] was “inactive”, the Potency [17] was “inactive” and the activity change, negative = inhibition [18] was 2.53% (inactive). It also gave a max response [18, 20] of 14.4% and a max response [18, 21] of 20.2%.
With `CC1(C)[C@@H]2CC[C@@]1(C)C(=O)C2` the Potency [7] was “inactive”, the Potency [8] was “inactive” and the outcome [9] was “inactive”. For the same molecule, the outcome [10] was “inactive”, the Potency [11] was “inactive” and the Potency [12] was “inactive”. For the same molecule, the Potency [13] was “inactive”, the outcome [14] was “inactive” and the Potency [15] was “inactive”. For the same molecule, the Potency [16] was “inactive”, the Potency [17] was “inactive” and the activity change, negative = inhibition [18] was 1.5% (inactive). The max response [18, 20] was -8.09% and the max response [18, 21] was -6.29%.
In the case of `C[C@]12CC[C@@H]3c4ccc(O)cc4CC[C@H]3[C@@H]1CCC2=O`, the outcome [4] is reported as “inactive”, the outcome [5] is reported as “inactive” and the Potency [1] is reported as “inactive”. The Potency [2] was “inactive” and the Potency [19] was 3.98 µM (active).
With `CSc1ccc2c(c1)N(CCC1CCCCN1C)c1ccccc1S2` (configuration not stated) the activity change, negative = inhibition [18] was -0.301% (inactive), the max response [18, 20] was -6.02% and the max response [18, 21] was -4.98%. For the same molecule, the Potency [1] was “inactive”, the Potency [2] was “inactive” and the Potency [19] was 4.47 µM (active). For the same molecule, the Potency [6] was 3.98 µM (active).
For `Cc1cc(N)c2ccccc2[n+]1CCCCCCCCCC[n+]1c(C)cc(N)c2ccccc21`, the outcome [4] was “inactive”, the outcome [5] was “inactive” and the activity change, negative = inhibition [18] was -10.5% (inactive). The max response [18, 20] was -7.09%, the max response [18, 21] was -16.4% and the Potency [6] was 0.251 µM (active).
For `Cc1cc2nc3c(=O)[nH]c(=O)nc-3n(C[C@H](O)[C@H](O)[C@H](O)CO)c2cc1C`, the Potency [7] was “inactive”, the Potency [8] was “inactive” and the outcome [9] was “inactive”. The outcome [10] was “inactive”, the Potency [11] was “inactive” and the Potency [12] was “inactive”. The Potency [13] was “inactive”, the outcome [14] was “inactive” and the Potency [15] was “inactive”. The Potency [16] was “inactive” and the Potency [17] was “inactive”.
In the case of `CC(=O)OCC(=O)[C@@]1(O)CC[C@H]2[C@@H]3CCC4=CC(=O)CC[C@]4(C)[C@H]3C(=O)C[C@@]21C`, the outcome [4] is reported as “inactive”, the outcome [5] is reported as “inactive” and the Potency [1] is reported as “inactive”. The Potency [2] was “inactive”, the Potency [3] was “inactive” and the Potency [19] was “inactive”. The Potency [6] was “inactive”.
For `CCCCCCCCCCCCOS(=O)(=O)O`, the Potency [7] was “inactive”, the Potency [8] was “inactive” and the outcome [9] was “inactive”. The outcome [10] was “inactive”, the Potency [11] was “inactive” and the Potency [12] was “inactive”. The Potency [13] was “inactive”, the outcome [14] was “inactive” and the Potency [15] was “inactive”. For the same molecule, the Potency [16] was “inactive” and the Potency [17] was “inactive”.
For `CN(C)CCCN1c2ccccc2CCc2ccccc21`, the outcome [4] was “inactive”, the outcome [5] was “inactive” and the Potency [1] was “inactive”. The Potency [2] was “inactive”.
With `Oc1cccc(O)c1` the Potency [7] was “inactive”, the Potency [8] was “inactive” and the outcome [9] was “inactive”. The outcome [10] was “inactive”, the Potency [11] was “inactive” and the Potency [12] was “inactive”. The Potency [13] was “inactive”, the outcome [14] was “inactive” and the Potency [15] was “inactive”. For the same molecule, the Potency [16] was “inactive”, the Potency [17] was “inactive” and the activity change, negative = inhibition [18] was 4.72% (inactive). For the same molecule, the max response [18, 20] was 10.3% and the max response [18, 21] was 16.6%.
With `CC12CCC(CC1)C(C)(C)O2` the Potency [7] was “inactive”, the Potency [8] was “inactive” and the outcome [9] was “inactive”. The outcome [10] was “inactive”, the Potency [11] was “inactive” and the Potency [12] was “inactive”. The Potency [13] was “inactive”, the outcome [14] was “inactive” and the Potency [15] was “inactive”. For the same molecule, the Potency [16] was “inactive”, the Potency [17] was “inactive” and the activity change, negative = inhibition [18] was 2.95% (inactive). It also gave a max response [18, 20] of -6.11% and a max response [18, 21] of -2.37%.
For `NC(N)=NCCC[C@H](N)C(=O)O`, the outcome [4] was “inactive”, the outcome [5] was “inactive” and the activity change, negative = inhibition [18] was -0.95% (inactive). The max response [18, 20] was -7.59%, the max response [18, 21] was -6.54% and the Potency [2] was “inactive”. For the same molecule, the Potency [3] was “inactive”, the Potency [19] was “inactive” and the Potency [6] was “inactive”.
For `O=C1O[C@H]([C@@H](O)CO)C(O)=C1O`, the Potency [7] was “inactive”, the outcome [9] was “inactive” and the outcome [10] was “inactive”. For the same molecule, the Potency [11] was “inactive”, the Potency [12] was “inactive” and the Potency [13] was “inactive”. The outcome [14] was “inactive”, the Potency [15] was “inactive” and the Potency [16] was “inactive”. The Potency [17] was “inactive”.
For `CCCCOC(=O)c1ccc(O)cc1`, the Potency [7] was “inactive”, the Potency [8] was “inactive” and the outcome [9] was “inactive”. The outcome [10] was “inactive”, the Potency [11] was “inactive” and the Potency [12] was “inactive”. For the same molecule, the Potency [13] was “inactive”, the outcome [14] was “inactive” and the Potency [15] was “inactive”. The Potency [16] was “inactive” and the Potency [17] was “inactive”.
In the case of `NC(=O)N/N=C/c1ccc([N+](=O)[O-])o1`, the Potency [12] is reported as “inactive”, the Potency [15] is reported as “inactive” and the Potency [16] is reported as “inactive”. The activity change, negative = inhibition [18] was -28.3% (inactive), the max response [18, 20] was -6.33% and the max response [18, 21] was -28%.
